40 sequences from the supplement of paper PMC6555819 can be followed below.

This experiment has as its system VDR:RXRa (NR concentration 270 nM, RXRa partner concentration 90 nM). Put plainly: PBM binding z-score (relative to random genomic background probes); higher = stronger binding; sequences stand for … in GC…GCGATTGACAGCGTAGAATGAAGG
As to the method: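 Protein-binding microarray (Agilent 4x180K custom design, double-stranded 60-nt probes: 5' GC cap, 34-nt variable region, 24-nt constant primer region; full probe sequence given). Purified or IVT nuclear receptor:RXRα heterodimers (3:1 NR:RXRα, mostly 270:90 nM) or homodimers were incubated for 1 h in PBS with 2% milk and no ligand, then detected with Alexa488 antibodies. Fluorescence from o1-orientation probes (~5 replicates averaged) was converted to z-scores against 500 random hg19 background probes. Variable regions are seed direct-repeat (DR0–DR5) sites, all their single-nucleotide variants and half-site ablations.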
Sequence CGTCCAAGGTCAAGGTCAGTGACAGAGACTCGAA showed a PBM binding z-score of 4.83. The value for AGTCAAAGTTAAGGACGAGGTAACGTAAAGCACG was -0.131; that for TCTTGTAGATCAACCGGAGGTTAAGAAAGATCGA was 0.672. The value for AGAACGCGGGCACGCTGAGTTGATAGCAGAGTAG was -0.403. The value for TCTATTAGTTGAAGGGCAACCGGCGAGTCCGTTT was 0.946; that for CCGACTGGGGCATAAGGTTACCAAAAGCCAGCCC was 0.198. For the sequence GGAACGAGGGCAAATTGATAGCAGAGTTTGATGG, the PBM binding z-score came to 0.922.

Consider CCAGCTAGGTCAATGGTCAGCTAAAGCAGCTCGC, for which the PBM binding z-score was 1. The value for ATATGTAGGTTACATCCGGGTCATTTAGGCTATG was 3.9; that for AGAACGAGGTTATACGTAGATCAGGGAAGAAAGT was 1.08; that for CGTCCAAGGTAAAAGGTCAGTGAAGAGATGACGG was 2.93.

Sequence ATCTCTAGGTAACAAGTTCCGTGAAAGAGAGGAC had a PBM binding z-score of 0.0818.

On to CAAACTAGGTCAAAGGTCAATGTCGAGCCAACCA, for which the PBM binding z-score turned out to be 6.33.

ATCGTAAGGTCGACGAGGTGAGTATACACCGTTT gave a PBM binding z-score of 4.52. The value for GCTTACGGGTCAAAGGTTATAGCATGAATAGAAT was 5.86; that for TCATATAGGTAAAGGTGAAAGACGAACGATATGA was 0.914. The value for GGAACGACGGCATTCGAGTTGATAGCATGGCGAT was -0.42; that for ATCTCTAGGTAAAGTTCGGTGAAAGATCGATAGA was 0.603. The value for CCTACTGGGCCATTCAGAGGTCATTGAGCATATG was 4.17; that for CCTTACGGGTCAAGGTTACAGCACGGGTGGTACG was 3.34. Sequence AGTCAAAGTTCATCGAGGTAACGTAAGATATGCT returned a PBM binding z-score of 6.17.

Take ATCTCTAGGTAAAGATAGTTCATTGAATGCAAAT: the PBM binding z-score amounted to 2.07. Turning to GCTGCCAGGTCAACTGATGGTCAGCTAAAGCTCG, the PBM binding z-score was determined as 2.62.

As for TCATATAGGTACAAGGTGAAAGTCGGTGTGGTAA, the PBM binding z-score was 1.22.

The sequence AGTCAAAGTTCACTAGGTAACGGAAGATTCAGCT showed a PBM binding z-score of 3.97. As for CGAACTAGGTCATCCGGGACAGTGAATACATTGA, the PBM binding z-score is 4.04. The sequence TTGCCTAGGTCATGCGGGCCAGTATAGTGTCGGC had a PBM binding z-score of 2.8. The value for CTACCAAGGTGAACAAGGTCGTTGCTTACTATTC was 6.16; that for CCTACTGGGCCACGAAAGGACATTGATTCAGTGA was -0.289. The value for ACTCGGAGGACAAAGCTCAGAGCTACGCCAGTGA was -0.859; that for TCTTGTAGATCAGTAGAGGTTAAGAAAGTGCGCT was 1.51. The value for TTACCAAGGTGTGCTGAGGTCGTTGATCCAACTC was 2.39; that for TCGCCTAGGTCAGATCGGGCCAGTATACGCTATA was 0.717; that for CCTCGGAGGACAGAATGTCAGAGCTGTCCGCTTT was -0.778.

Regarding CATTACGGGTCACTGACAGGTTATAGCATTTGGA, the PBM binding z-score came out at 4.

Regarding TCGAGTAGGTTAGGGGGATTCAGAATGGCGTCGA, the PBM binding z-score was 0.8. The value for TTAGACAGGTGAAGGTAACTCAGGTACGCAGTCG was 0.618; that for ATATGTAGGTTAGCTGGGGTCTTTCAGACTAGGC was 1.28.

CTACCAAGGTGAACACGGTCGTTGATTACTATTC: the PBM binding z-score worked out at 3.01.

Consider GCTTGTAGATGAAGGTTAAGAAAGACTAAGCTAA, for which the PBM binding z-score was -0.396.
